Data as given in ChEMBL document CHEMBL1157539, “Thousands of chemical starting points for antimalarial lead identification” (Nature, 2010).

Assays:
Format in all cases: functional
[1] = test system: Plasmodium falciparum; assay: GSK_TCMDC: Inhibition of Plasmodium falciparum 3D7 in whole red blood cells, using parasite LDH activity as an index of growth. Test compounds present at 2uM
[2] = test system: Plasmodium falciparum; assay: GSK_TCMDC: Inhibition of Plasmodium falciparum Dd2 in whole red blood cells, using parasite LDH activity as an index of growth. Test compounds present at 2uM
[3] = test system: HepG2; assay: GSK_TCMDC: Percent inhibition of human HepG2 cell line. Test compounds present at 10uM.

| SMILES | Inhibition [1] [%] | Inhibition [2] [%] | Inhibition [3] [%] |
| --- | --- | --- | --- |
| Cc1ccc(-n2cc(CNCC3CCN(CCO)CC3)c(-c3ccc(F)cc3)n2)cc1 | 91 | 18 | 29 |
| CC(C)(CNC(=O)[C@@H]1CCCN(Cc2ccc(Cl)cc2)C1)c1nc(-c2ccc(Cl)c(O)c2)c(-c2ccncc2)[nH]1.Cl | 97 | 37 | 66 |
| O=C(Nc1cccc(-c2ccc(CN3CCC(O)CC3)cc2)c1)c1ccc(Cl)cc1.O=C(O)C(F)(F)F | 95 | 8 | 46 |
| CC1CCCCC1N(C)C1CCN(CCCNC(=O)C=Cc2cccc(C(F)(F)F)c2)CC1 (stereo not given) | 100 | 17 | 47 |
| COC(=O)c1cccc(CNCc2cccc(-c3ccc(-c4nc5ccccc5[nH]4)cc3)c2)c1.O=C(O)C(F)(F)F | 99 | 51 | 0 |
| CCN(CC)CCN(Cc1ccc(-c2ccc(C(F)(F)F)cc2)cc1)C(=O)Cn1c(CCc2cccc(F)c2F)nc(=O)c2cc(F)ccc21.O=C(O)C(O)C(O)C(=O)O | 98 | 45 | 15 |
| C=CCOC(=O)N1CCC(CNCc2ccc(-c3ccc(-c4nc5ccccc5[nH]4)s3)cc2)C1.O=C(O)C(F)(F)F (stereo not given) | 100 | 76 | 29 |
| O=C(C1CC1)N1c2ccccc2CCc2ccccc21 | 98 | 57 | 40 |
| Cc1ccc(Sc2ccc(NC(=O)CN3CCN(C(=O)c4ccco4)CC3)cc2)cc1C | 92 | 84 | 14 |
| O=C(NCc1cccc(F)c1)Nc1cccc(-c2ccc(-c3nc4cc(F)ccc4[nH]3)cc2)c1 | 84 | 0 | 46 |
